In PubChem BioAssay AID720517 (National Center for Advancing Translational Sciences (NCATS), 2013):
Inconclusive results are not listed. Unmarked numbers belong to inactive results. Activity calls are given as the source filed them. Calls come from the whole dose curve; as a rule, active = well fitted activation curve with a large enough effect; inconclusive = small, poorly fitted or top-dose-only effect; inactive = flat fitted curve, though single readings scatter.

Assay: qHTS for Inhibitors of Cell Surface uPA Generation: FP59 Counterscreen for Cherry-picked Compounds; for activity (protection from FP59): 0% is about no effect
Conditions: FP59 anthrax toxin cytotoxicity counterscreen, cells; series mostly up to 115 µM; activity (protection from FP59): at the top concentration
Potency is the fitted concentration of half-maximal effect.

| Structure (SMILES) | activity (protection from FP59) [%] | Potency |
| --- | --- | --- |
| O=C(NC(=O)c1ccccc1)Nc1cccc(S(=O)(=O)N2CCCCC2)c1 | -1.18 | – |
| COc1ccc(C(=O)OCC(=O)N(C)C2CCS(=O)(=O)C2)cc1S(=O)(=O)N(C)Cc1ccccc1 (stereo not given) | -1.36 | – |
| CC(=O)c1ccc(OCCCCOc2ccc(C(C)=O)cc2)cc1 | -1.4 | – |
| COCCCN1CC23C=CC(O2)C(C(=O)O)C3C1=O (stereo not given) | -1.37 | – |
| O=C(CCCC(=O)N1CCN(c2ccccc2F)CC1)c1ccccc1 | -1.35 | – |
| CN(c1ccccc1)S(=O)(=O)c1ccc(C(=O)Nc2nnc(C3CC3)o2)cc1 | -0.58 | – |
| COc1ccc(-c2cc3nc(-c4ccccc4)cc(N4CCCC(O)C4)n3n2)cc1 (stereo not given) | 5.84 | – |
| Cc1ccsc1/C=C(\C#N)C(=O)NC1CCS(=O)(=O)C1 (stereo not given) | -1.29 | – |
| CCCCNc1nnc(SCC(=O)c2c(N)n(CCC)c(=O)[nH]c2=O)s1 | -1.3 | – |
| CC(=O)c1c(C)n(-c2ccccc2Br)c2ccc(O)cc12 | -1.5 | – |
| CC/C(=N\Nc1ccccc1[N+](=O)[O-])c1ccc(O)cc1 | -1.24 | – |
| COc1cc2c(cc1OC)CN(C(=O)c1ccc(-c3ccccc3)cc1)CC2 | 1.17 | – |
| CC(=O)c1cnc2nc(SCc3cccc(C)c3)nn2c1C | -1.58 | – |
| C=CCN1C=C2C(=O)C(C)(OC(=O)c3cnc4ccccc4n3)C(=O)C=C2C=C1/C=C/COC (stereo not given) | -1.35 | – |
| COc1cc(CCC(=O)OCC(=O)NCc2ccccc2)cc(OC)c1OC | 0.669 | – |
| C=CC1=C(C(=O)O)N2C(=O)[C@@H](NC(=O)/C(=N\O)c3csc(N)n3)[C@H]2SC1 (stereo in doubt) | -1.16 | – |
| CN(C)c1ccc(S(=O)(=O)N2CCC(Cc3ccccc3)CC2)cn1 | 0.212 | – |
| CCN1CCN(C(c2ccccc2)c2nnnn2Cc2ccc3c(c2)OCO3)CC1 (stereo not given) | -1.55 | – |
| CCn1nc(C)c(CNC(=O)C2CCC(=O)N(CCc3ccc(OC)cc3)C2)c1C (stereo not given) | -1.23 | – |
| Cc1cc(N2C(=O)C(O)=C(C(=O)c3ccco3)C2c2ccc(Cl)cc2)no1 (stereo not given) | -0.808 | – |

| Structure (SMILES) | activity (protection from FP59) [%] | Potency |
| --- | --- | --- |
| Cc1[nH]c(=O)[nH]c(=O)c1S(=O)(=O)N1CCCc2ccccc21 | -1.55 | – |
| CCCNC(=O)C1CCC(CNS(=O)(=O)c2ccc3c(c2)CC(C)N3C(C)=O)CC1 (stereo not given) | -1.46 | – |
| CC(=O)NC(=S)Nc1ccc([N+](=O)[O-])cc1C | -1.26 | – |
| Cc1cc(C)nc(NC(=O)CSc2nccc(C)n2)n1 | -1.55 | – |
| CCn1c(SC(C)C(=O)NC2CCCC2)nc2cc(S(N)(=O)=O)ccc21 (stereo not given) | -1.27 | – |
| O=C1c2ccccc2[C@@H]2C[C@H](NC34CC5CC(CC(C5)C3)C4)[C@@H](O)CCN12 | -1.36 | – |
| COC(=O)[C@H](CC(C)C)N(Cc1ccccc1)S(=O)(=O)N(Cc1ccc(OC)cc1)[C@@H](CC(C)C)C(=O)OC | -0.209 | – |
| CCOC(=O)c1c(C)oc2ccc(OC(=O)COc3c(F)c(F)c(F)c(F)c3F)cc12 | -1.32 | – |
| O=C1NCCN1C(=O)N(c1ccccc1)c1ccccc1 | -1.48 | – |
| CCCN1CCN(C(=O)CCCn2c(C)c3cnn(-c4ccccc4)c(=O)c3c2C)CC1 | -1.38 | – |
| Cc1ccnc(N2CCN(C(=O)CSc3nc4ccccc4nc3N3CCC(C)CC3)CC2)c1 | – | 65.6 µM (active) |
| CCN(CC)S(=O)(=O)c1cc(NC(=O)COC(=O)C2CCC2)ccc1C | -1.44 | – |
| CCOc1cc(C)c(S(=O)(=O)N2CCCCC2)cc1C | -0.954 | – |
| Fc1ccc(NC(=S)N2CCCC(c3ccccc3)=N2)cc1 | 1.8 | – |
| O=C(NCc1ccc(F)cc1)c1cc(S(=O)(=O)N2CCCCC2)ccc1N1CCOCC1 | -1.3 | – |
| COc1ccc2c(c1)c1nnc(SCC(=O)Nc3ccccc3F)nc1n2C | -0.912 | – |
| NS(=O)(=O)c1ccc(CCNC(=O)c2ccc(Cl)s2)cc1 | -1.27 | – |
| CCC(=O)N(Cc1cc2ccc(C)cc2[nH]c1=O)c1ccccc1OC | -1.32 | – |
| Cc1c(NC(=S)Nc2ccc(Cl)cc2)c(=O)n(-c2ccccc2)n1C | -1.05 | – |
| NC(=O)c1ccccc1NC(=O)CC12CC3CC(CC(C3)C1)C2 | -1.32 | – |
